This passage reports log2 fold change results from the supplement of paper PMC10849652.

The full data set covers some 8,800 targets. This sample favours those with a hit. About 0.5% of all pairs of compound and target were hits. Values without a mark were called inactive.

Chain of UniProt Q9H668 (Q9H668 whole entry, looked up): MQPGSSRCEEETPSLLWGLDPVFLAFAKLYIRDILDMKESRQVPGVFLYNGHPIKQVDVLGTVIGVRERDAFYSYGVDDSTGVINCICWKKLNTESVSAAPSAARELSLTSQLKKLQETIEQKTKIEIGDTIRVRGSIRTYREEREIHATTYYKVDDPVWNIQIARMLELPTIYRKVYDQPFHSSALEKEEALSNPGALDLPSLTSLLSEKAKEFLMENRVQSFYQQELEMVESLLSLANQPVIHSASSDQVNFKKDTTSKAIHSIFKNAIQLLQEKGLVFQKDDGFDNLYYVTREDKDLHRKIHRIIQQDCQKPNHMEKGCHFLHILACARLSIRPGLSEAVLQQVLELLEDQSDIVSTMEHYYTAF
Chain of UniProt Q99961 (Q99961 whole entry, looked up): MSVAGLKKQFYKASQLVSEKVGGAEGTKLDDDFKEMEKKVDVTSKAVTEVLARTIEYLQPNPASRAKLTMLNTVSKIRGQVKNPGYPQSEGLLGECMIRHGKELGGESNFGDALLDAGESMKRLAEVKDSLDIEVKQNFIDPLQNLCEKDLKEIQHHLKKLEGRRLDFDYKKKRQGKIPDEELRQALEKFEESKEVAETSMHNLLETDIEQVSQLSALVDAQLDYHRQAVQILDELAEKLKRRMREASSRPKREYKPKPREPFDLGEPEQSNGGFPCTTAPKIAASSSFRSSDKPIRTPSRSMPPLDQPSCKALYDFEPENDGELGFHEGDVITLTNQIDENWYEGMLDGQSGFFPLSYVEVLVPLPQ
Chain of UniProt Q13242 (Q13242 whole entry, looked up): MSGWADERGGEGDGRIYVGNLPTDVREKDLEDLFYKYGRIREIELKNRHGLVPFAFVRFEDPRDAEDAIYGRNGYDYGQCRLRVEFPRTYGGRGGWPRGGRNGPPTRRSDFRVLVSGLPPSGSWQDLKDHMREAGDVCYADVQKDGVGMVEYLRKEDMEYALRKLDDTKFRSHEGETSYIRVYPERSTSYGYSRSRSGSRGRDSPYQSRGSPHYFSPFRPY
Chain of UniProt P35711 (P35711 whole entry, looked up): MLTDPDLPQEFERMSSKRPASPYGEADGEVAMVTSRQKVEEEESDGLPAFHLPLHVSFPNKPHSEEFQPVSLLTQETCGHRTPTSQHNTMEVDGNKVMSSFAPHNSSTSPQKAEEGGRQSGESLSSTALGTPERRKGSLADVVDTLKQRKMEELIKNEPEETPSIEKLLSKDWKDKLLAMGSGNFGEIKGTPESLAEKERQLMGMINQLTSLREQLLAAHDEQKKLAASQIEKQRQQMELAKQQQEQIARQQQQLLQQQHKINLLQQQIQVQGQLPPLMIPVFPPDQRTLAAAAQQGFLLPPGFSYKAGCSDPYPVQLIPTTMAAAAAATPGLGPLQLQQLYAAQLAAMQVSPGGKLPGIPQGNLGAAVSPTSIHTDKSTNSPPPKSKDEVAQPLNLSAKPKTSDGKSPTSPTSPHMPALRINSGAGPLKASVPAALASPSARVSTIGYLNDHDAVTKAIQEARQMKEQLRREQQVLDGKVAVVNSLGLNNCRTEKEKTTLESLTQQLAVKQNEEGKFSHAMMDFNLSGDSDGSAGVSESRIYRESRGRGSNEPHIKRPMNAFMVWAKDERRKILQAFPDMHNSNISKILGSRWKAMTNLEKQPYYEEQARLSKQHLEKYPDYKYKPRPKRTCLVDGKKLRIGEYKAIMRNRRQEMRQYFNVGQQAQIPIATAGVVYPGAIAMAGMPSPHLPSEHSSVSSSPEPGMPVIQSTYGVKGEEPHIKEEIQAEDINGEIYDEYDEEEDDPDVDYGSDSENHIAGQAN
Chain of UniProt Q13188 (Q13188 whole entry, looked up): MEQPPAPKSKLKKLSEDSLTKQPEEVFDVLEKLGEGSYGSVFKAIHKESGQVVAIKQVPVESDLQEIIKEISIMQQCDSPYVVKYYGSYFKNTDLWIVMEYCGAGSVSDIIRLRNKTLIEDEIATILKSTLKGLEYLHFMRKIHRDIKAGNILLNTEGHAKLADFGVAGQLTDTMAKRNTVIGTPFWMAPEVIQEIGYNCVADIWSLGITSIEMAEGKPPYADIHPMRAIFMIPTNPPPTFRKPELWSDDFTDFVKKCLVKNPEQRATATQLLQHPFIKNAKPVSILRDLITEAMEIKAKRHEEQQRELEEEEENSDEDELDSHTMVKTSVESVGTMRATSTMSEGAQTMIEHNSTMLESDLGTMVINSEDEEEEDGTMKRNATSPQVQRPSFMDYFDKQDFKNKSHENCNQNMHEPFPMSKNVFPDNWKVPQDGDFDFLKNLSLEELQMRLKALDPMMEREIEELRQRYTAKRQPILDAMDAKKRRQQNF
Chain of UniProt Q9BXP5 (Q9BXP5 whole entry, looked up): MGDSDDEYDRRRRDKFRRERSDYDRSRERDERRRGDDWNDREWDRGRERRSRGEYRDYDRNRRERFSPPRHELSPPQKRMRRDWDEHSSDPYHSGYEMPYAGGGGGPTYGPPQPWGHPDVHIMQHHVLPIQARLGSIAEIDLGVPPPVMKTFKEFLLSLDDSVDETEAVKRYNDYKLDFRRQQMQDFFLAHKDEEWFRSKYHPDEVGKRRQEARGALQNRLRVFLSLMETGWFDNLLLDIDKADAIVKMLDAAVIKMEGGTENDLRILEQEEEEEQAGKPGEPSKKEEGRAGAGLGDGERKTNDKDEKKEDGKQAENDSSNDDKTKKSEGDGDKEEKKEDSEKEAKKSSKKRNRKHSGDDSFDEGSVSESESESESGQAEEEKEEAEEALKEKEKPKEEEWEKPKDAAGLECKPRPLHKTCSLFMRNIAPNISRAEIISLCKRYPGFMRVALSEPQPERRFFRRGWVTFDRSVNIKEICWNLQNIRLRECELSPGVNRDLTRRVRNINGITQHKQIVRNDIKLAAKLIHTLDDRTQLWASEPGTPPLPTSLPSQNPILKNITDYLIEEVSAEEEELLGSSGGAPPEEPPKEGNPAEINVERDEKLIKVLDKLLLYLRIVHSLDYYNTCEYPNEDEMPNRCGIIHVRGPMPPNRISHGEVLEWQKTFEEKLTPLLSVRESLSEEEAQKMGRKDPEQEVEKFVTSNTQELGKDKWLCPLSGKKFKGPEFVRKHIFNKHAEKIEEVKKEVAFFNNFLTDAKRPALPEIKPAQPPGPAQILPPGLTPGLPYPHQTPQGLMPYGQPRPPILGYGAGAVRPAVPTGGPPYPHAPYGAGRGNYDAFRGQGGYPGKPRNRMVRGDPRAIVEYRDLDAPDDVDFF
Chain of UniProt P10124 (P10124 whole entry, looked up): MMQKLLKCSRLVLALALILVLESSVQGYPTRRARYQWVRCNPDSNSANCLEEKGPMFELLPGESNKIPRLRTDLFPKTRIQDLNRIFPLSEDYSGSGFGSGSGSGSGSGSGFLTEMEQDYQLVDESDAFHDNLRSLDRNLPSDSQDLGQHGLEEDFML
Chain of UniProt P78314 (P78314 whole entry, looked up): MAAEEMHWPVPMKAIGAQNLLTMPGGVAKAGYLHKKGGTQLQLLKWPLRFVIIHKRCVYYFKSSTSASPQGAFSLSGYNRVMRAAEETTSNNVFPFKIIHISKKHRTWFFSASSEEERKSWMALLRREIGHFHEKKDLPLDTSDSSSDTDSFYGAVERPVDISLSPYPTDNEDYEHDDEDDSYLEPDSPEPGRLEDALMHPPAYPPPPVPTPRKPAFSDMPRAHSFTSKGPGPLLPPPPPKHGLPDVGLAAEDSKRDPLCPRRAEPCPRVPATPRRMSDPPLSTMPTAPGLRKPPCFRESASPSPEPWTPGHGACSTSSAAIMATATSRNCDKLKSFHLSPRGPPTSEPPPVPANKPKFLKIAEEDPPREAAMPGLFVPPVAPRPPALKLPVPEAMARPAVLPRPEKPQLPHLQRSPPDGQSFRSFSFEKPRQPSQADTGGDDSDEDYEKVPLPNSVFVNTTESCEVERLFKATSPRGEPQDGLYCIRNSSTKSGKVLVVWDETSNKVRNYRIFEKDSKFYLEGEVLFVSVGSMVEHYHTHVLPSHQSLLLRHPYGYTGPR
Chain of UniProt Q9H7B4 (Q9H7B4 whole entry, looked up): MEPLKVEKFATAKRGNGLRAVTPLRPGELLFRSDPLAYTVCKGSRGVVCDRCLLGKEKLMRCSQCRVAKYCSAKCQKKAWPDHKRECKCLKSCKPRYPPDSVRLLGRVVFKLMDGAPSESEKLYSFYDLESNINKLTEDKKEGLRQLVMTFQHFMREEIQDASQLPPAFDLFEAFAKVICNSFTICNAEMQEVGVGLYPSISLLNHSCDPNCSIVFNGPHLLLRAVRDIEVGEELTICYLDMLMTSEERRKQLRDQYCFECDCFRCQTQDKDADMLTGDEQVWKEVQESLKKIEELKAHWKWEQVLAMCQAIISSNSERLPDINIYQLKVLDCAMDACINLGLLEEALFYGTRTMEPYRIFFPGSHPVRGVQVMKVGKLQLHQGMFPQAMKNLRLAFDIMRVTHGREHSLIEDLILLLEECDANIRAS
Chain of UniProt Q8TCT8 (Q8TCT8 whole entry, looked up): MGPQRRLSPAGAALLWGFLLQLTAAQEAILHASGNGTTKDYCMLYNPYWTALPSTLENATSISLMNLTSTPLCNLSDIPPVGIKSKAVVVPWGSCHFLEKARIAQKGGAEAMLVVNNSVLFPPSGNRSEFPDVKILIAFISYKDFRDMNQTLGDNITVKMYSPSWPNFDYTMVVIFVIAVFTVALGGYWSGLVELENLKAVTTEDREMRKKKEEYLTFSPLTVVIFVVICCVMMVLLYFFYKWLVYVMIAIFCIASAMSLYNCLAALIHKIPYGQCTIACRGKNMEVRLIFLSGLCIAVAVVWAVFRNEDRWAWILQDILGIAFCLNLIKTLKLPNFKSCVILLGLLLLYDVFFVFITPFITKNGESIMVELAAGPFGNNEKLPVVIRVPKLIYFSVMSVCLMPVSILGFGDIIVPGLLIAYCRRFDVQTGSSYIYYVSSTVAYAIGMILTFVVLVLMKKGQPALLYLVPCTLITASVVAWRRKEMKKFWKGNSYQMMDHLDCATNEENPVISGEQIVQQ
Chain of UniProt B2RUZ4 (B2RUZ4 whole entry, looked up): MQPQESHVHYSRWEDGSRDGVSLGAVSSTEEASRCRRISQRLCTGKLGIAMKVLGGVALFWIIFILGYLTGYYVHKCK
Chain of UniProt Q96EX1 (Q96EX1 whole entry, looked up): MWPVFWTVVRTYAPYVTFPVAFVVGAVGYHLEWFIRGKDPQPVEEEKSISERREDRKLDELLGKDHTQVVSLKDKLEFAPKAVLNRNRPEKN

Compound in the first assay: C=CC(=O)N1CCC[C@@H](n2nc(-c3ccc(Oc4ccccc4)cc3)c3c(N)ncnc32)C1 [ibrutinib]
Nature of the assay: log2 fold change, soluble protein after heating vs DMSO (PISA); higher = thermal stabilisation; K562 lysate, 10 uM; active = over 0.2 and 3.5 SD of the protein, either way, in both replicates (recomputed). In short, it runs like this: (§1)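 Thermal stability, expressed as log-two fold change relative to solvent controls, is given from duplicates. Crude K562 extract in PBS pH 7.4 with 1 mM MgCl2, at 1 mg/mL protein, was treated with 10 μM compound for 30 min and heated in aliquots for 3 min across 48°C-58°C. After pooling, adjustment to 0.5% NP-40 at 4°C and centrifugation at 21,000xg for 90 min, supernatant protein was measured by TMTpro 16plex LC-MS/MS with channel sums equalised.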
On to SORBS3 (UniProt O60504), for which the log2 fold change is -0.005.

Regarding SF3B6 (UniProt Q9Y3B4), the log2 fold change was 0.036.

For TAF1B (UniProt Q53T94), the log2 fold change was -0.156.

For the target SH3GL1 (UniProt Q99961), the log2 fold change was -0.004.

SLC25A38 (UniProt Q96DW6): the log2 fold change was 0.061.

On to SLC30A6 isoform 2 (UniProt Q6NXT4), for which the log2 fold change is 0.052.

With SMYD3 (UniProt Q9H7B4), the log2 fold change was -0.009.

Turning to SIX5 (UniProt Q8N196), the log2 fold change was -0.021.

For SSBP3 (UniProt Q9BWW4), the log2 fold change was 0.435 (active).

Turning to SNRPD2 (UniProt P62316), the log2 fold change is -0.028.

On to SNUPN (UniProt O95149), for which the log2 fold change was -0.072.

In the case of SLC39A11 (UniProt Q8N1S5), the log2 fold change was -0.065.

As to STN1 (UniProt Q9H668), the log2 fold change was 0.133.

For the target SRSF9 (UniProt Q13242), the log2 fold change was -0.009.

Turning to SMIM12 (UniProt Q96EX1), the log2 fold change is 0.04.

SZT2 (UniProt Q5T011): the log2 fold change was -0.225.

Take STMN3 (UniProt Q9NZ72): the log2 fold change is 0.006.

On to SLC25A44 (UniProt Q96H78), for which the log2 fold change was -0.006.

As for SYNE2 isoform 2 (UniProt Q8WXH0), the log2 fold change is 0.

On to STK3 isoform 2 (UniProt Q13188), for which the log2 fold change is 0.11.

For the target SPPL2A (UniProt Q8TCT8), the log2 fold change was -0.081.

In the case of SURF2 (UniProt Q15527), the log2 fold change is 0.001.

Regarding SPC25 (UniProt Q9HBM1), the log2 fold change was 0.

Consider SH3BP2 isoform 4 (UniProt P78314), for which the log2 fold change is 0.096.

Regarding SMC1B isoform 3 (UniProt Q8NDV3), the log2 fold change was 0.013.

For TARBP1 (UniProt Q13395), the log2 fold change was -0.021.

In the case of SSX5 isoform 2 (UniProt O60225), the log2 fold change is -0.081.

Consider SRRT (UniProt Q9BXP5), for which the log2 fold change is 0.013.

In the case of SMIM1 (UniProt B2RUZ4), the log2 fold change is 0.018.

In the case of SOX5 (UniProt P35711), the log2 fold change was -0.064.

As to SYK (UniProt P43405), the log2 fold change is -0.09.

Regarding SUZ12 (UniProt Q15022), the log2 fold change was -0.043.

Turning to SRGN (UniProt P10124), the log2 fold change is 0.109.

Compound in the next assay: CC(=O)c1cnc2ccc(-c3cc(Cl)c(O)c(Cl)c3)nc2c1N[C@H]1CC[C@H](CN(C)C)CC1
The assay is described as above. An outline of the steps:
as §1
Take SORBS3 (UniProt O60504): the log2 fold change was 0.067.

On to SF3B6 (UniProt Q9Y3B4), for which the log2 fold change is 0.004.

As to TAF1B (UniProt Q53T94), the log2 fold change was 0.095.

Turning to SH3GL1 (UniProt Q99961), the log2 fold change was 0.

On to SLC25A38 (UniProt Q96DW6), for which the log2 fold change was -0.108.

In the case of SLC30A6 isoform 2 (UniProt Q6NXT4), the log2 fold change is -0.019.

As for SMYD3 (UniProt Q9H7B4), the log2 fold change is -0.002.

For SIX5 (UniProt Q8N196), the log2 fold change was 0.009.

Turning to SSBP3 (UniProt Q9BWW4), the log2 fold change is -0.024.

Regarding SNRPD2 (UniProt P62316), the log2 fold change was -0.033.

Consider SNUPN (UniProt O95149), for which the log2 fold change was 0.001.

SLC39A11 (UniProt Q8N1S5): the log2 fold change is -0.008.

In the case of STN1 (UniProt Q9H668), the log2 fold change was -0.187.

With SRSF9 (UniProt Q13242), the log2 fold change is -0.009.

As for SMIM12 (UniProt Q96EX1), the log2 fold change is 0.013.

Consider SZT2 (UniProt Q5T011), for which the log2 fold change is -0.102.

Take STMN3 (UniProt Q9NZ72): the log2 fold change was -0.028.

For SLC25A44 (UniProt Q96H78), the log2 fold change was 0.002.

In the case of SYNE2 isoform 2 (UniProt Q8WXH0), the log2 fold change is -0.003.

STK3 isoform 2 (UniProt Q13188): the log2 fold change was 0.364.

For SPPL2A (UniProt Q8TCT8), the log2 fold change is 0.154.

With SURF2 (UniProt Q15527), the log2 fold change is -0.019.

As for SPC25 (UniProt Q9HBM1), the log2 fold change was -0.058.

As for SH3BP2 isoform 4 (UniProt P78314), the log2 fold change is -0.084.

As for SMC1B isoform 3 (UniProt Q8NDV3), the log2 fold change was 0.017.

In the case of TARBP1 (UniProt Q13395), the log2 fold change was 0.036.

As for SSX5 isoform 2 (UniProt O60225), the log2 fold change was 0.028.

As for SRRT (UniProt Q9BXP5), the log2 fold change was 0.

As to SMIM1 (UniProt B2RUZ4), the log2 fold change was 0.005.

As for SOX5 (UniProt P35711), the log2 fold change was 0.14.

In the case of SYK (UniProt P43405), the log2 fold change was -0.041.

In the case of SUZ12 (UniProt Q15022), the log2 fold change was 0.013.

For the target SRGN (UniProt P10124), the log2 fold change is 0.084.

Compound in a further assay: CC(C)(C)Cn1c(N)nc2ccc(-c3[nH]c(C(C)(C)C)nc3-c3ccc(F)cc3)nc21 [ralimetinib]
The description is as above. In short, it runs like this:
as §1
Turning to SORBS3 (UniProt O60504), the log2 fold change is 0.099.

With SF3B6 (UniProt Q9Y3B4), the log2 fold change is -0.001.

In the case of TAF1B (UniProt Q53T94), the log2 fold change was 0.043.

Turning to SH3GL1 (UniProt Q99961), the log2 fold change is 0.031.

Regarding SLC25A38 (UniProt Q96DW6), the log2 fold change was -0.074.

Take SLC30A6 isoform 2 (UniProt Q6NXT4): the log2 fold change is -0.013.

With SMYD3 (UniProt Q9H7B4), the log2 fold change is 0.032.

With SIX5 (UniProt Q8N196), the log2 fold change was -0.023.

SSBP3 (UniProt Q9BWW4): the log2 fold change was 0.

On to SNRPD2 (UniProt P62316), for which the log2 fold change is -0.018.

Regarding SNUPN (UniProt O95149), the log2 fold change was -0.008.

As for SLC39A11 (UniProt Q8N1S5), the log2 fold change is -0.136.

With STN1 (UniProt Q9H668), the log2 fold change was 0.151.

As to SRSF9 (UniProt Q13242), the log2 fold change was 0.001.

SMIM12 (UniProt Q96EX1): the log2 fold change was 0.021.

With SZT2 (UniProt Q5T011), the log2 fold change is 0.14.

STMN3 (UniProt Q9NZ72): the log2 fold change is 0.093.

With SLC25A44 (UniProt Q96H78), the log2 fold change was 0.065.

Take SYNE2 isoform 2 (UniProt Q8WXH0): the log2 fold change was 0.018.

Regarding STK3 isoform 2 (UniProt Q13188), the log2 fold change was -0.001.

For the target SPPL2A (UniProt Q8TCT8), the log2 fold change is -0.152.

SURF2 (UniProt Q15527): the log2 fold change was -0.147.

For the target SPC25 (UniProt Q9HBM1), the log2 fold change was -0.038.

Regarding SH3BP2 isoform 4 (UniProt P78314), the log2 fold change is 0.07.

On to SMC1B isoform 3 (UniProt Q8NDV3), for which the log2 fold change was 0.07.

For TARBP1 (UniProt Q13395), the log2 fold change was 0.162.

In the case of SSX5 isoform 2 (UniProt O60225), the log2 fold change is 0.

As to SRRT (UniProt Q9BXP5), the log2 fold change was 0.026.

For the target SMIM1 (UniProt B2RUZ4), the log2 fold change is 0.054.

For SOX5 (UniProt P35711), the log2 fold change was -0.049.

SYK (UniProt P43405): the log2 fold change is -0.025.

SUZ12 (UniProt Q15022): the log2 fold change was 0.003.

For the target SRGN (UniProt P10124), the log2 fold change was 0.001.
